How the values were obtained:
Experiment in all cases: PBM binding z-score (relative to random genomic background probes); higher = stronger binding; sequences stand for … in GC…GCGATTGACAGCGTAGAATGAAGG
[1] = test system: FXR:RXRa (NR concentration 270 nM, RXRa partner concentration 90 nM)
How it was run: (§1)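 On custom Agilent 4×180K arrays, double-stranded probes with 34-nt variable regions carried direct-repeat seeds, single-nucleotide variants, half-site ablations or random human genomic background. Ligand-free nuclear receptor dimers were applied for 1 h, and binding was read with antibodies against each partner (one per run). Binding z-scores come from regression-normalized fluorescence, with the random background probes as reference.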

[2] = test system: LXRa:RXRa (NR concentration 270 nM, RXRa partner concentration 90 nM)
How it was run: as §1

[3] = test system: LXRa homodimer (NR concentration 270 nM)
How it was run: as §1

[4] = test system: LXRb:RXRa (NR concentration 270 nM, RXRa partner concentration 90 nM)
How it was run: as §1

[5] = test system: LXRb homodimer (NR concentration 270 nM)
How it was run: as §1

[6] = test system: PPARa:RXRa (NR concentration 270 nM, RXRa partner concentration 90 nM)
How it was run: as §1

[7] = test system: PPARg:RXRa (NR concentration 180 nM, RXRa partner concentration 90 nM)
How it was run: as §1

[8] = test system: PPARg:RXRa 270nM:90nM, anti-RXR (NR concentration 270 nM, RXRa partner concentration 90 nM)
How it was run: as §1

[9] = test system: PPARg:RXRa 30nM:10nM, anti-RXR (NR concentration 30 nM, RXRa partner concentration 10 nM)
How it was run: as §1

[10] = test system: PPARg:RXRa 90nM:30nM, anti-RXR (NR concentration 90 nM, RXRa partner concentration 30 nM)
How it was run: as §1

| Sequence | PBM binding z-score [1] | PBM binding z-score [2] | PBM binding z-score [3] | PBM binding z-score [4] | PBM binding z-score [5] | PBM binding z-score [6] | PBM binding z-score [7] | PBM binding z-score [8] | PBM binding z-score [9] | PBM binding z-score [10] |
| --- | --- | --- | --- | --- | --- | --- | --- | --- | --- | --- |
| CGAACTTGGTCAAAGGACAGTGAAAGGCGACGTA | -0.082 | -0.109 | -0.799 | -0.227 | -0.688 | 1.25 | 3.15 | 4.34 | 2.21 | 4.07 |
| CGTCAAAGTTCTAGGTAACGTAACAGAAAGCAGC | -0.164 | -0.199 | 0.179 | 0.0595 | -0.169 | 0.259 | 0.641 | 0.228 | -0.178 | 0.017 |
| ACTAGCAGGCCAAGAGTCACTCAAGATTAGTCCG | 0.0217 | -0.0111 | -0.373 | -0.29 | -0.882 | 1.46 | 2.56 | 4.08 | 2.06 | 3.48 |
| ATATGTAGGCTAGGGTCATTCAGAAAGTAGGGAA | 3.72 | 3.09 | 0.43 | 3.94 | 0.611 | 5.08 | 5.38 | 4.76 | 3.09 | 4.24 |
| CCTACTGGGCCAAAGGACATTGATTCCAATGCTC | -0.0323 | -0.0828 | -0.295 | -0.127 | -0.465 | 2.62 | 5.82 | 6.75 | 5.26 | 7.73 |
| TCTCGGAGGACACGAAAGGTCAGTGCTCGACATC | 2.42 | 3.37 | 3.24 | 2.99 | -0.000616 | 2.99 | 0.746 | 2.29 | 2.43 | 2.19 |
| AGTCAAAGTTCATCTTGGTAACGTAAGATATGCT | 6.87 | 5.48 | 5.97 | 4 | 2.25 | 4.58 | 6.07 | 6 | 3.31 | 5.53 |
| CCTACTGGGCGACGAAAGGTCATTGATTCAGTGA | 3.21 | 3.92 | 4.32 | 3.94 | -0.175 | 4.31 | 2.37 | 3.74 | 1.35 | 2.73 |
| CAAACTAGGTCAAAGGTCAAAGTTGAGCCAACCA | 8.49 | 7.15 | 5.63 | 7.42 | 3.19 | 7.85 | 14 | 11.5 | 12.5 | 13.5 |
| GCTGCTAGGTCAGGATGGTCAGCTAACGGGTACG | 0.825 | 0.646 | -0.251 | 0.268 | -0.621 | 1.6 | 0.968 | 1.04 | -0.242 | 0.479 |
| ATATGTAGGTCAGCTGGGGTCATTCAGACTAGGC | 6.69 | 6.41 | 5.01 | 5.39 | 1.51 | 6.15 | 9 | 7.13 | 5.31 | 7.16 |
| TTACCGAGGTGAAAGGTCGTTGATGCACGCCTTG | 3.99 | 3.64 | 0.332 | 3.53 | -0.52 | 5.85 | 9.29 | 8.26 | 7.84 | 9.2 |
| CAAACTAGGTCACCGGAAAGTCAAAGTCCGCATG | 4.54 | 3.74 | 0.834 | 2.79 | 0.685 | 5.64 | 9.52 | 7.27 | 5.72 | 7.23 |
| ATATGTAGGTTAGGATCATTCAGAAAGTAGGGAA | 0.633 | 0.786 | 0.139 | 0.95 | 0.084 | 2.83 | 3.9 | 3.07 | 1.22 | 2.31 |
| CGAACCAGGTCAAAGGACAGTGAAAGGCGACGTA | 5.18 | 3.73 | 0.284 | 2.63 | -0.254 | 5.27 | 7.61 | 7.03 | 4.9 | 6.76 |
| CGTCCAAGGTCAGTGAGGTCAGTGAATGCCGAGT | 5.29 | 4.25 | 2.06 | 3.89 | -0.0298 | 4.72 | 3.46 | 4.07 | 0.585 | 2.61 |
| CGAACTAGGTCAAAGGACAGTTAAAGGCGACGTA | 4.01 | 2.69 | 0.333 | 1.95 | -0.158 | 5.58 | 10.5 | 8.8 | 7.97 | 9.57 |
| AGTCAAAGTTGATCTAGGTAACGTAAGATATGCT | -0.0957 | -0.391 | -0.431 | -0.102 | -0.616 | 0.713 | 1.39 | 1.2 | 0.421 | 0.958 |
| ATATGTAGGTTAGGGCCATTCAGAAAGTAGGGAA | 0.671 | 0.708 | 0.2 | 0.722 | 0.503 | 2.71 | 3.6 | 3.2 | 1.06 | 2.58 |
| CCCACTGGGCCATTCAGAGGTCATTGATCATATG | 2.54 | 4.33 | 5.65 | 3.72 | 0.313 | 3.79 | 2.37 | 3.28 | 0.826 | 2.27 |
| GATCCAGGGTCAGCTAGAGGCCAGAGTATGGAAA | 4.42 | 2.62 | -0.925 | 2.36 | -1.4 | 4.38 | 3.24 | 3.15 | 0.349 | 1.66 |
| CGAACTAGGTCAGCAGGACAGTGAAGAGGTTGGA | 1.24 | 0.718 | -0.103 | 0.384 | -0.892 | 3.76 | 5.96 | 5.16 | 2.12 | 4.13 |
| CCGACTGGGGCAAAGGTTACCACACTCAGTACGA | 1.86 | 1.89 | 0.137 | 2.27 | -0.702 | 5.83 | 10.7 | 8.79 | 8.43 | 9.24 |
| ACTAGTTGCTCAGCTGAGGTCACACACAATTCGG | 2.75 | 2.94 | 1.75 | 3.4 | 0.214 | 3.4 | 1.17 | 1.69 | 0.448 | 1.24 |

Source: the supplement of paper PMC6555819
